# Only a selection was taken, and the strongest signals are over-represented in it overall.
# B1: UEA-I (Ulex europaeus), P22972 (protein)
# chain: SDDLSFKFKNFSQNGKDLSFQGDASVIETGVLQLNKVGNNLPDETGGIARYIAPIHIWNCNTGEVASFITSFSFFMETSANPKAATDGLTFFLAPPDSPLRRAGGYFGLFEDTKDNDSSYQTVAVEFDTIGSPVNFDDPGFPHIGIDVNRVKSINAERWNKRYGLNNVANVEIIYEASSKTLTASLTYPSDQTSISVTSIVDLKEILPEWVSVGFSGGTYIGRQATHEVLNWYFTSNLINTNS
# Legend:
# Experiment in all cases: glycan array binding signal (z-score within array); higher = stronger binding
# Conditions in all cases: glycan notation: IUPAC condensed, linker removed
# [1] = molecular target: Fuc(a1-2)Gal(b1-3)GlcNAc(b1-3)[Neu5Ac(a2-6)Gal(b1-4)GlcNAc(b1-6)]Gal(b1-4)Glc
# In short: (§1)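 The binding signal is a Z-score computed within each array and averaged over linkers. Arrays of the same protein sequence at different concentrations or buffers were also averaged together. Data originate from 3228 arrays in the Consortium for Functional Glycomics database, kept only where the protein sequence was available.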
# [2] = molecular target: Fuc(a1-2)Gal(b1-3)[Fuc(a1-4)]GlcNAc(b1-2)Man(a1-3)[Fuc(a1-2)Gal(b1-3)[Fuc(a1-4)]GlcNAc(b1-2)Man(a1-6)]Man(b1-4)GlcNAc(b1-4)[Fuc(a1-6)]GlcNAc(b1-4)[Fuc(a1-6)]GlcNAc
# In short: as §1
# [3] = molecular target: Fuc(a1-2)Gal(b1-4)Glc
# In short: as §1
# [4] = molecular target: Fuc(a1-2)Gal(b1-4)Glc6S
# In short: as §1
# [5] = molecular target: Fuc(a1-2)Gal(b1-4)GlcNAc
# In short: as §1
# [6] = molecular target: Fuc(a1-2)Gal(b1-4)GlcNAc(b1-3)[Fuc(a1-2)Gal(b1-4)GlcNAc(b1-6)]GalNAc
# In short: as §1
# [7] = molecular target: Fuc(a1-2)Gal(b1-4)GlcNAc(b1-6)GalNAc
# In short: as §1
# [8] = molecular target: Fuc(a1-2)Gal(b1-4)GlcNAc6S
# In short: as §1
# [9] = molecular target: Fuc(a1-2)Gal(b1-4)[Fuc(a1-3)]GlcNAc(b1-2)Man(a1-3)[Fuc(a1-2)Gal(b1-4)[Fuc(a1-3)]GlcNAc(b1-2)Man(a1-6)]Man(b1-4)GlcNAc(b1-4)[Fuc(a1-6)]GlcNAc
# In short: as §1
# [10] = molecular target: Fuc(a1-2)Gal6S(b1-3)GlcNAc
# In short: as §1
# [11] = molecular target: Fuc(a1-2)Gal6S(b1-4)Glc
# In short: as §1
# [12] = molecular target: Fuc(a1-2)Gal6S(b1-4)Glc6S
# In short: as §1
# [13] = molecular target: Fuc(a1-2)[Gal(a1-3)]Gal
# In short: as §1
# [14] = molecular target: Fuc(a1-2)[Gal(a1-3)]Gal(b1-4)GlcNAc(b1-2)Man(a1-3)[Fuc(a1-2)[Gal(a1-3)]Gal(b1-4)GlcNAc(b1-2)Man(a1-6)]Man(b1-4)GlcNAc(b1-4)GlcNAc
# In short: as §1
# [15] = molecular target: Fuc(a1-2)[Gal(a1-3)]Gal(b1-4)[Fuc(a1-3)]GlcNAc(b1-3)GalNAc
# In short: as §1
# [16] = molecular target: Fuc(a1-2)[Gal(a1-4)]Gal(b1-4)GalNAc
# In short: as §1
# [17] = molecular target: Fuc(a1-2)[Gal(a1-4)]Gal(b1-4)GlcNAc
# In short: as §1
# [18] = molecular target: Fuc(a1-2)[GalNAc(a1-4)]Gal(b1-4)GlcNAc
# In short: as §1
# [19] = molecular target: Fuc(a1-3)[Gal(b1-4)]GlcNAc(b1-6)[Gal(b1-3)GlcNAc(b1-3)]Gal(b1-4)Glc
# In short: as §1
# [20] = molecular target: Fuc(a1-3)[GalNAc(b1-4)]GlcNAc6S
# In short: as §1
# [21] = molecular target: Gal(a1-3)Gal(b1-4)GlcNAc(b1-2)Man(a1-3)[Gal(a1-3)Gal(b1-4)GlcNAc(b1-2)Man(a1-6)]Man(b1-4)GlcNAc(b1-4)GlcNAc
# In short: as §1
# [22] = molecular target: Gal(a1-4)Gal(b1-4)GlcNAc(b1-2)Man(a1-3)[Gal(a1-4)Gal(b1-4)GlcNAc(b1-2)Man(a1-6)]Man(b1-4)GlcNAc(b1-4)GlcNAc
# In short: as §1
# [23] = molecular target: Gal(a1-4)GlcNAc
# In short: as §1
# [24] = molecular target: Gal(b1-3)GalNAc(b1-4)[Neu5Ac(a2-3)]Gal(b1-4)Glc
# In short: as §1
# [25] = molecular target: Gal(b1-3)GlcNAc(a1-6)Gal(b1-4)GlcNAc
# In short: as §1
# [26] = molecular target: Gal(b1-3)GlcNAc(b1-2)Man(a1-3)[Gal(b1-3)GlcNAc(b1-2)Man(a1-6)]Man(b1-4)GlcNAc(b1-4)GlcNAc
# In short: as §1
# [27] = molecular target: Gal(b1-3)GlcNAc(b1-2)Man(a1-3)[Gal(b1-3)GlcNAc(b1-2)Man(a1-6)]Man(b1-4)GlcNAc(b1-4)[Fuc(a1-6)]GlcNAc
# In short: as §1
# [28] = molecular target: Gal(b1-3)[Fuc(a1-4)]GlcNAc(b1-6)GalNAc
# In short: as §1
# [29] = molecular target: Gal(b1-3)[Neu5Ac(a2-6)]GlcNAc(a1-4)Gal(b1-4)Glc
# In short: as §1
# [30] = molecular target: Gal(b1-3)[Neu5Ac(a2-6)]GlcNAc(b1-4)Gal(b1-4)Glc
# In short: as §1
binder,measurement,setting,value
B1,glycan array binding signal (z-score),[1],-0.101
same,glycan array binding signal (z-score),[2],-0.186
same,glycan array binding signal (z-score),[3],4.65
same,glycan array binding signal (z-score),[4],8.87
same,glycan array binding signal (z-score),[5],5.04
same,glycan array binding signal (z-score),[6],5.44
same,glycan array binding signal (z-score),[7],4.28
same,glycan array binding signal (z-score),[8],5.67
same,glycan array binding signal (z-score),[9],-0.035
same,glycan array binding signal (z-score),[10],-0.194
same,glycan array binding signal (z-score),[11],4.67
same,glycan array binding signal (z-score),[12],5.33
same,glycan array binding signal (z-score),[13],-0.199
same,glycan array binding signal (z-score),[14],-0.194
same,glycan array binding signal (z-score),[15],-0.022
same,glycan array binding signal (z-score),[16],5.51
same,glycan array binding signal (z-score),[17],5.58
same,glycan array binding signal (z-score),[18],5.17
same,glycan array binding signal (z-score),[19],-0.103
same,glycan array binding signal (z-score),[20],-0.217
same,glycan array binding signal (z-score),[21],-0.163
same,glycan array binding signal (z-score),[22],0.015
same,glycan array binding signal (z-score),[23],-0.168
same,glycan array binding signal (z-score),[24],-0.207
same,glycan array binding signal (z-score),[25],-0.139
same,glycan array binding signal (z-score),[26],-0.101
same,glycan array binding signal (z-score),[27],-0.16
same,glycan array binding signal (z-score),[28],-0.098
same,glycan array binding signal (z-score),[29],-0.409
same,glycan array binding signal (z-score),[30],-0.234
